Values without a mark were called inactive. Active and inactive are the calls of the source. Calls come from the whole dose curve; as a rule, active = well fitted inhibition curve with a large enough effect; inconclusive = small, poorly fitted or top-dose-only effect; inactive = no such curve, though single readings can be large or run the other way.
Each compound was assayed against Pyruvate kinase (Leishmania mexicana) (UniProt Q27686) (assay: qHTS Validation Assay for Inhibitors of Leishmania Mexicana Pyruvate Kinase (AID 945;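 for activity change, negative = inhibition: 0% = DMSO only neutral control wells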)). Conditions: purified L. mexicana pyruvate kinase, enzyme activity, E451W mutant enzyme; series mostly up to 57.5 µM; activity change, negative = inhibition: at the top concentration.
Chain of Pyruvate kinase (Leishmania mexicana) (Q27686 2-499 E452W): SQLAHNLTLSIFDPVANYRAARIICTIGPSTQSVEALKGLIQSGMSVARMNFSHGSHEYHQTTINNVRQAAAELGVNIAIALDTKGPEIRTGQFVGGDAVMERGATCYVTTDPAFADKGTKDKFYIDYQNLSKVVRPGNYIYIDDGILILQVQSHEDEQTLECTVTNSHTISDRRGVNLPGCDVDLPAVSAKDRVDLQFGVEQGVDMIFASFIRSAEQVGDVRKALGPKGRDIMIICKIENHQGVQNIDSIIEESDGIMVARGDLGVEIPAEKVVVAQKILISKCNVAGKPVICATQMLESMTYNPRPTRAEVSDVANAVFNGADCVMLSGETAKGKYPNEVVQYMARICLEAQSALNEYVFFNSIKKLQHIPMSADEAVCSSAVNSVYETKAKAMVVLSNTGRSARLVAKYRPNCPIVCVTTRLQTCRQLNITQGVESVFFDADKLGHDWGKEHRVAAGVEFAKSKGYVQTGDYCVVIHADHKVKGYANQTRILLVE
From the text: NIH Molecular Libraries Screening Centers Network [MLSCN]
NIH Chemical Genomics Center [NCGC]
PI names: Malcom Walkinshaw, Hugh Morgan and Linda Gilmore
University of Edinburgh, Edinburgh, UK
Species of Leishmania are responsible for a wide spectrum of diseases throughout the tropics and subtropics, ranging from self-healing ulcers to highly disfiguring lesions and serious, often lethal visceral diseases, such as kala-azar. In Leishmania spp. it has been shown that both sugar uptake and gluconeogenesis are necessary to synthesize sufficient hexose-phosphate required for the production of glycoconjugates and the intracellular polysaccharide mannan which are essential for both replication and virulence of the parasites. Therefore, most of the enzymes participating in glycolysis and gluconeogenesis are expected to be essential (Naderer et al., 2006). The assay described here targets pyruvate kinase from Leishmania mexicania (LmPYK) that was obtained as a highly purified preparation from the University of Edinburgh (E451W mutant was provided). A 1536 well assay protocol was set up and validated by screening the LOPAC library in triplicate as an eight point concentration-titration series using the qHTS platform developed at the NCGC.
NCGC Assay Protocol Summary:
Three uL of substrate mix (final concentrations, 50 mM imidazole pH 7.2, 50 mM KCl, 7 mM MgCl2, 0.5 mM PEP, 0.1 mM ADP, 0.01% Tween 20, 0.05% BSA) was dispensed into white solid medium binding Greiner 1536 well plates. 23 nL of compound were delivered by a pin tool and 1 uL of enzyme mix (final concentration, 0.2 nM LmPYK, 50 mM imidazole pH 7.2, 0.05% BSA) was added. Plates were covered with stainless steel gasket-lined lids and incubated at room temperature for 1 hour. Two uL of detection and kinase stop mix (PKLight, Lonza) was added, and luminescence read by a ViewLux (Perkin Elmer) at 2 second exposure/plate using 2x binning. Controls on each plate were as follows: column 1, sixteen-point titration (1:2 dilutions) in duplicate the LmPK activator LOPAC-C8145 beginning at 57 uM final concentration; column 2, sixteen-point titration (1:2 dilutions) in duplicate activator LOPAC-S4063 beginning at 57 uM final concentration; column 3, column 4 DMSO only. Data were normalized to the neutral control (column 3).
In the case of `COc1ccc2c(c1)[C@]13CCCC[C@@H]1[C@H](C2)N(C)CC3`, the “activity change, negative = inhibition” value is reported as 6.87%.
In the case of `COC[C@H]1OC(=O)c2coc3c2[C@@]1(C)C1=C(C3=O)[C@H]2CCC(=O)[C@@]2(C)C[C@H]1OC(C)=O`, the “activity change, negative = inhibition” value is reported as -7.84%.
In the case of `O=[N+]([O-])c1ccc(O[C@H]2O[C@@H](CO)[C@@H](O)[C@@H](O)[C@@H]2F)c([N+](=O)[O-])c1`, the “activity change, negative = inhibition” value is reported as 4.65%.
In the case of `C=CCN1CC[C@@]23CCCC[C@@H]2[C@@H]1Cc1ccc(O)cc13`, the “activity change, negative = inhibition” value is reported as 6.14%.
`CCN(CC)C(=O)N[C@H]1C[C@H]2c3cccc4[nH]cc(c34)C[C@@H]2N(C)C1` was tested, and the “activity change, negative = inhibition” value was 3.63%.
In the case of `C[C@H](N[C@@H](C)CCc1ccccc1)[C@H](O)c1ccc(O)cc1`, the “activity change, negative = inhibition” value is reported as 5.52%.
With `CCN1C[C@]2(C)CC[C@@H](O)[C@]34[C@@H]5CC6[C@@H](OC)C[C@@](O)([C@H]5[C@@H]6O)[C@@H](C[C@@H]23)[C@H]14` the “activity change, negative = inhibition” value was 7.86%.
`N[C@@H]1CCc2cc(O)c(O)cc2C1` was tested, and the “activity change, negative = inhibition” value was -8.15%.
For `CN[C@@H](C)[C@@H](O)c1ccccc1`, the Potency was 10 µM (active).
`Oc1ccc2c3c1O[C@@H]1[C@@H](O)CC[C@]4(O)[C@H](C2)N(CC2CCC2)CC[C@@]314` was tested, and the “activity change, negative = inhibition” value was -14.9%.
`C=CCN1CC[C@]23c4c5ccc(O)c4O[C@@H]2C(=O)CC[C@@]3(O)[C@H]1C5` was tested, and the “activity change, negative = inhibition” value was 3.1%.
For `Oc1cc2c(cc1O)[C@H]1c3ccccc3CN[C@@H]1CC2`, the “activity change, negative = inhibition” value was -13.6%.
In the case of `C[C@@H]1O[C@@H](O[C@H]2C[C@@H](O)[C@]3(CO)[C@@H]4[C@@H](O)C[C@]5(C)[C@H](C6=CC(=O)OC6)CC[C@@]5(O)[C@H]4CC[C@@]3(O)C2)[C@H](O)[C@H](O)[C@@H]1O`, the “activity change, negative = inhibition” value is reported as 4.71%.
`NC(=O)c1ccc(OC[C@H](O)CN2CC=C(c3ccc(F)cc3)CC2)cc1` was tested, and the “activity change, negative = inhibition” value was -1.81%.
In the case of `CC(C)(C)NC[C@H](O)c1ccccc1Cl`, the “activity change, negative = inhibition” value is reported as 3.69%.
For `C[C@]12Cc3cn4c(nc3C=C1CC[C@H]1[C@@H]2CC[C@@]2(C)[C@H]1CC[C@@]2(O)C#N)nc1ccccc14`, the “activity change, negative = inhibition” value was -6.25%.
With `C[C@]1(C(=O)O)[C@@H]2CC[C@@H](O2)[C@@]1(C)C(=O)O` the “activity change, negative = inhibition” value was -8.52%.
`CCCCCCCCCCCCCC(=O)O[C@H]1[C@@H](C)[C@@]2(O)[C@@H](C=C(CO)C[C@]3(O)C(=O)C(C)=C[C@@H]23)C2C(C)(C)[C@]21OC(C)=O` (some centres not stated) was tested, and the “activity change, negative = inhibition” value was -5.55%.
With `C=CCN1CCc2cccc3c2[C@@H]1Cc1ccc(O)c(O)c1-3` the “activity change, negative = inhibition” value was 3.41%.
For `C/C=C(\C)C(=O)O[C@@H]1C(C)=C2[C@H]([C@@H]1OC(=O)CCCCCCC)[C@@](C)(OC(C)=O)C[C@@H](OC(=O)CCC)[C@@]1(O)[C@H]2OC(=O)[C@]1(C)O`, the “activity change, negative = inhibition” value was 14.9%.
For `CC(C)(O)[C@H]1[C@H]2OC(=O)[C@@H]1[C@]1(O)C[C@H]3O[C@]34C(=O)O[C@H]2[C@]14C` (tested in a mixture with another compound), the “activity change, negative = inhibition” value was -11.2%.
With `CCCN1CCC[C@H](c2cccc(C#N)c2)C1` the “activity change, negative = inhibition” value was -6.87%.
In the case of `CCCC[N+]1(C)[C@@H]2CC(OC(=O)[C@@H](CO)c3ccccc3)C[C@H]1[C@H]1O[C@H]12` (some centres not stated), the “activity change, negative = inhibition” value is reported as -2.49%.
`Ic1ccccc1CN[C@@H]1C2CCN(CC2)[C@H]1C(c1ccccc1)c1ccccc1` was tested, and the “activity change, negative = inhibition” value was 28.4%.
For `C[N+]1(C)CCO[C@@](O)(c2ccc(-c3ccc([C@]4(O)C[N+](C)(C)CCO4)cc3)cc2)C1`, the “activity change, negative = inhibition” value was 4.58%.
`O[C@@H]1CCCC[C@H]1N1CCC(c2ccccc2)CC1` was tested, and the “activity change, negative = inhibition” value was 1.61%.
With `CC[C@H](CO)NC(=O)[C@@H]1C=C2c3cccc4c3c(cn4C)C[C@@H]2N(C)C1` the “activity change, negative = inhibition” value was -12.5%.
In the case of `N[C@@H](Cc1cc(O)c(O)cc1O)C(=O)O`, the “activity change, negative = inhibition” value is reported as 168%.
In the case of `CC(C)n1cc2c3c(cccc31)[C@@H]1C[C@H](C(=O)O[C@@H](C)[C@H](C)O)CN(C)[C@H]1C2`, the “activity change, negative = inhibition” value is reported as -5.18%.
With `C[C@H](N)c1cccc(Cl)c1Cl` the “activity change, negative = inhibition” value was 3.53%.
In the case of `C[C@@H]1O[C@@H](O[C@H]2C[C@@H](O)[C@]3(CO)[C@@H]4[C@@H](O)C[C@]5(C)[C@H]([C@@H]6COC(=O)C6)CC[C@@]5(O)[C@H]4CC[C@@]3(O)C2)[C@H](O)[C@H](O)[C@@H]1O`, the “activity change, negative = inhibition” value is reported as -3.76%.
With `CN1[C@@H]2CC[C@H]1CC(O[C@@H](c1ccccc1)c1ccccc1N)C2` (some centres not stated) the “activity change, negative = inhibition” value was 3.26%.
With `CC[C@H](CO)NC(=O)[C@@H]1C=C2c3cccc4[nH]cc(c34)C[C@@H]2N(C)C1` the “activity change, negative = inhibition” value was -8.45%.
In the case of `CC(C)[C@@H]1NC(=O)[C@H](CCCCN)NC(=O)[C@H](Cc2c[nH]c3ccccc23)NC(=O)[C@H](Cc2ccc(O)cc2)NC(=O)[C@H](C)N(C)C(=O)[C@H](Cc2ccccc2)NC1=O`, the “activity change, negative = inhibition” value is reported as -9.54%.
In the case of `CCCN1CCc2cccc3c2[C@@H]1Cc1ccc(O)c(O)c1-3`, the “activity change, negative = inhibition” value is reported as 1.28%.
`C=CCN1C[C@@H](C)N([C@H](c2ccc(C(=O)N(CC)CC)cc2)c2cccc(OC)c2)C[C@H]1C` was tested, and the “activity change, negative = inhibition” value was 7.93%.
With `C[C@@H](Cc1ccc2c(c1)OC(C(=O)O)(C(=O)O)O2)NC[C@H](O)c1cccc(Cl)c1` the “activity change, negative = inhibition” value was 9.83%.
Potency is the fitted concentration of half-maximal effect.
